Compound activity from PubChem.
3CLpro inhibitor: SARS-CoV 3CLpro protease inhibition | P0C6X7 | recombinant SARS-CoV 3CLpro, quenched FRET peptide cleavage | inhibition, % at 6 µM | hit rate 0.14% among 290,000 | AID 1706; in the data active = inhibition above about 12%
BoNT-F LC inh: blocks Botulinum neurotoxin F light chain protease | Multiplex microsphere protease cleavage assay, flow cytometry | inhibition, % at 10 µM | hit rate 0.22% among 360,000 | AID 588497; in the data active = inhibition above about 35%, passing the limit was not always enough; inconclusive = no clear call, values can overlap the other calls
BoNT A protease: inhibitors of Botulinum neurotoxin A light chain protease. multiplex microsphere protease substrate cleavage, flow cytometry. inhibition, % at 10 µM. hit rate 0.17% among 360,000. AID 588499
Anthrax LF prot: inhibitors of Bacillus anthracis lethal factor protease; hit rate 0.12% among 360,000; inhibition, % at 10 µM; multiplex microsphere protease cleavage assay, LF; P15917
Target sequence (P15917 whole entry, looked up): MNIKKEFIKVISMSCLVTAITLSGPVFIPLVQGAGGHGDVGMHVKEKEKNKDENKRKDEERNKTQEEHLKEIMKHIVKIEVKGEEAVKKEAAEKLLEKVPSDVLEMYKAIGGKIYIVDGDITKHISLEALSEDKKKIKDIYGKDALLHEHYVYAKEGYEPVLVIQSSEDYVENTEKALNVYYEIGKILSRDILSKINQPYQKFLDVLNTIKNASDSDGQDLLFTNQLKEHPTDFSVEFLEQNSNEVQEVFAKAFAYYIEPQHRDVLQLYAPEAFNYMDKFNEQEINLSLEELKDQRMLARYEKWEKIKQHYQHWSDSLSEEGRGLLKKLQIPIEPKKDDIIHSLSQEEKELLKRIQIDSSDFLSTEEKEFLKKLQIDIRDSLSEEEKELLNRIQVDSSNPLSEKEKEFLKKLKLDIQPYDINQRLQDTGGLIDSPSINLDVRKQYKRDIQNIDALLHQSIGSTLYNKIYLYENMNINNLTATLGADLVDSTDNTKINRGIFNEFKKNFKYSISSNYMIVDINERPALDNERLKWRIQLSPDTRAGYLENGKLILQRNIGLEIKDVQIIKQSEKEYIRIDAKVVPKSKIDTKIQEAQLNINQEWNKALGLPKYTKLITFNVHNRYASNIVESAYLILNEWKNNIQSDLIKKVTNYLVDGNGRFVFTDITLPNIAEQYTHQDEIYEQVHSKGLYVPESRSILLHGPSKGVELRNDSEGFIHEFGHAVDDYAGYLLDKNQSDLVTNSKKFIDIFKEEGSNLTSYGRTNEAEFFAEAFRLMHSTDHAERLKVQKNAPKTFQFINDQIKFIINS
CCHF vOTU inh: blocks the CCHF virus ovarian tumor domain protease; AID 651958; hit rate 0.55% among 370,000; CCHFV vOTU protease, Pep-AMC fluorescence; inhibition, % at 11.5 µM; in the data active = inhibition above about 30%
Bead autofluor: counter-screen for toxin protease inhibitors: compound fluorescence. hit rate 3.1% among 360,000. fluorescence intensity (test concentration not listed). compound autofluorescence counterscreen, microsphere flow cytometry; active compounds read high; in the data active = fluorescence intensity above about 16000; inconclusive = no clear call, values can overlap the other calls
Large screens that a line does not name were inactive. Compounds with a hit are over-represented: about 3.9% of the library has one in this group of screens. Cut-off read from the data, not from the text of the source, unless noted: active = inhibition above about 30%; inconclusive = no clear call, values can overlap the other calls; inactive = below that.

C[C@H](N)c1nnc(SCC(=O)N(C)C)o1	Bead autofluor 20911
Cc1nc2c(ccc3c([N+](=O)[O-])cccc32)c(C)c1C	none
Cc1cc(C(F)(F)F)c(C#N)c(SCC(=O)NC(C)(C)C)n1	Bead autofluor 25162
COc1ccc2c(C)cc(N3CCCCCC3)nc2c1	none
COc1ccc(C2N(C(=O)CN3CCOCC3)CCN2S(=O)(=O)c2ccccc2)cc1 (centres undefined)	BoNT A protease inconclusive, Bead autofluor 22919
Cc1nnsc1C(=O)Nc1ccccc1	none
Cc1ccc(S(=O)(=O)CCC(=O)OCC(=O)N2c3ccccc3CC2C)cc1 (centres undefined)	none (no result: 3CLpro inhibitor)
CC1CCCC(C)N1C(=O)COC(=O)c1cc(-c2cccs2)nn1-c1ccccc1 (centres undefined)	none (no result: 3CLpro inhibitor, BoNT-F LC inh, BoNT A protease, Anthrax LF prot, Bead autofluor)
CC1(C)CC(NS(=O)(=O)c2ccc(S(=O)(=O)N3CCOCC3)cc2)CCO1 (centres undefined)	Bead autofluor 19550
COc1ccc(-c2cc(C(F)(F)F)c(C#N)c(SCC(=O)Nc3nc(C)co3)n2)cc1	none (no result: CCHF vOTU inh)
O=C(Nc1cc(C(F)(F)F)ccc1N1CCOCC1)c1ccc2ccccc2n1	Bead autofluor 19909
O=C(NCCNC(=O)C(F)(F)F)c1ccncc1	Anthrax LF prot inconclusive, Bead autofluor inconclusive (no result: 3CLpro inhibitor)
O=C1CC(N2CCC(c3nc4ccccc4[nH]3)CC2)C(=O)N1c1ccccc1F (centres undefined)	none
Cc1cccc(CN(C)CCc2ccccn2)c1	Bead autofluor 16809
COc1ccc(CCn2c(=N)c(C(=O)NCc3ccco3)cc3c(=O)n4ccccc4nc32)cc1	Bead autofluor 22951
CCOC(=O)c1c(C)[nH]c(C)c1C(=O)COC(=O)c1ccc(S(=O)(=O)N(CC)CC)cc1	BoNT A protease inconclusive, Bead autofluor 16763
CCOC(=O)c1cccc(NC(=O)c2ccc(NC(=O)C3CCCO3)cc2)c1 (centres undefined)	none
CC1CC(=O)Nc2ccccc2N1S(=O)(=O)c1ccc(F)cc1F (centres undefined)	none
Cc1onc(-c2c(F)cccc2Cl)c1C(=O)OCC(=O)N(C)c1ccccc1	none (no result: 3CLpro inhibitor)
CC1(C)CC(N2CCCCC2)=CC(=[N+]2CCCCC2)C1	Bead autofluor 27656
COc1ccc(C(=O)c2nc3c(n2O)CCCCC3)cc1	none
COc1ccc(-c2cc3ccccc3oc2=O)cc1NC(=O)c1ccc(Br)o1	none
CCCCn1c(O)c(C(C)=NCCCN(C)C)c(=O)[nH]c1=O	none
Cc1ccsc1C(=O)OCC(=O)Nc1ccc(Cl)cc1C(F)(F)F	none
Cc1noc(C)c1CN(C(=S)NC1CC2CCC1C2)c1ccccc1 (centres undefined)	BoNT-F LC inh 42.1
COCCCn1cc(CN2CC(N3CCN(C)CC3)CS2(=O)=O)nn1 (centres undefined)	none (no result: 3CLpro inhibitor)
O=C(Nc1cccc(-c2nc3ncccc3o2)c1)c1sc2cc(Cl)ccc2c1Cl	BoNT A protease inconclusive, Bead autofluor 22567
COC(=O)c1sccc1NC(=O)c1c(C)noc1C	Bead autofluor 23485
CCCCn1c(O)c(C(C)=NCCCN(CC)CC)c(=O)[nH]c1=O	Bead autofluor 23379
CC1CCN(C(=O)C2c3ccccc3C(=O)N3CCc4ccccc4C23)CC1 (centres undefined)	Bead autofluor 22497
COc1cccc(C(=O)Cn2c(N3CCOCC3)nc3c2c(=O)n(C)c(=O)n3C)c1	Bead autofluor 16198
Cc1cccc(C)c1NC(=O)c1c[nH]c2ccccc12	none
O=C(Nc1ccc(Cl)cc1)Nc1ccc(N2CCOCC2)cc1	none
COc1cccc(NC(=O)C2CCN(S(=O)(=O)c3ccc4c(c3)N(C(C)=O)CCO4)CC2)c1	none
O=C(CCS(=O)(=O)Cc1ccc(Cl)cc1)NCCCN1CCN(c2ccccc2F)CC1	Bead autofluor 22031
O=C(N[C@H](C(=O)N1CCC[C@H]1C(=O)NCc1ccccc1)C1CCCCC1)c1ccc(Cl)cc1Cl	none (no result: 3CLpro inhibitor, BoNT-F LC inh, BoNT A protease, Anthrax LF prot, Bead autofluor)
C[C@@H]1CN([C@@H](C)CO)C(=O)c2cccc(NC(=O)C3CCCCC3)c2O[C@@H]1CN(C)Cc1ccc(Cl)c(Cl)c1	none (no result: 3CLpro inhibitor)
Cc1c(C(=O)Nc2ccc(C(F)(F)F)cc2)sc2ncn(CC(=O)N3CCN(c4ccccn4)CC3)c(=O)c12	none
CCOC(=O)N1CCN(C(=O)c2ccc(CS(=O)(=O)c3ccccc3OC)o2)CC1	BoNT A protease inconclusive, Bead autofluor 20166
Nc1ccc2cc3ccccc3cc2c1	none (no result: 3CLpro inhibitor)
O=C(COc1ccccc1F)NC1CCN(Cc2ccccc2)CC1	Bead autofluor 20185
O=C(NC1CCCCCC1)C1c2ccccc2C(=O)N1C1CC1 (centres undefined)	none (no result: CCHF vOTU inh)
COc1ccc(NC(=O)CCC(=O)OCc2ccc(C(=O)Oc3ccc(Cl)cc3)cc2)cc1	Bead autofluor 19988
COc1ccc(S(=O)(=O)Nc2ccc3c(c2)OCO3)cc1OC	BoNT A protease inconclusive, Bead autofluor 18331
COc1ccc(C2C(=O)N(CCc3ccccc3)CC(=O)N2C2CCCC2)cc1 (centres undefined)	Bead autofluor 23925
COc1ccc(-n2c(COc3ccc(Cl)cc3)nnc2SCC(=O)Nc2ccc3c(c2)OCO3)cc1	none (no result: 3CLpro inhibitor, BoNT-F LC inh, BoNT A protease, Anthrax LF prot, Bead autofluor)
COc1ccc(-c2nc3cc(NC(=O)Cc4ccc(OC)c(OC)c4)ccc3o2)cc1	Bead autofluor 16446
CC(=O)Nc1ccc(S(=O)(=O)NCCc2ccc(S(N)(=O)=O)cc2)cc1	none
COCc1nc2ccccc2n1Cc1cccc(C)c1	Bead autofluor 16897
CCOC(=O)c1c(C)[nH]c(C(=O)COC(=O)[C@H](C)N2C(=O)C3CCCCC3C2=O)c1C (some centres undefined)	none (no result: 3CLpro inhibitor)
Cc1cccnc1NC(=O)Nc1ccccc1	none
CN1CCN(c2nc3c(c(=O)[nH]c(=O)n3C)n2CCSc2nc3ccccc3s2)CC1	none
CCOC(=O)N1CCC(Nc2nc(OC)nc(OC)n2)CC1	BoNT A protease inconclusive, Bead autofluor 22300
Cc1cnn(-c2nc(-c3cccs3)cc(C(F)(F)F)n2)c1	Bead autofluor 23064
O=C(NC1CCCCC1)C1c2ccccc2OCC(=O)N1CCCN1CCOCC1 (centres undefined)	none (no result: 3CLpro inhibitor)
Cc1ccc(NC(=O)Cn2nnc(-c3ccccc3F)n2)c(C)c1	none (no result: 3CLpro inhibitor, BoNT-F LC inh, BoNT A protease, Anthrax LF prot, Bead autofluor)
COc1ccc(N2CCN(C(CNC(=O)C(=O)NCc3cccs3)c3ccco3)CC2)cc1 (centres undefined)	none
COc1ccc(CNCCSc2nnnn2C)c(OC)c1OC	none
O=C(c1ccccc1)c1c[nH]c(C(=O)NCCCN2CCOCC2)c1	BoNT A protease inconclusive, Bead autofluor 22011
CCC/C(=N\NC(=O)C1CCCC1)c1ccccc1	none
CCOC(=O)N1CCN(Cc2nc(-c3cccc(C)c3)no2)CC1	Bead autofluor 22782
COc1cccc(C2=NOC(C(=O)Nc3cccc(C(C)=O)c3)C2)c1 (centres undefined)	Bead autofluor 19143
O=C(O)CCCC(=O)Nc1nc2n(n1)C(c1ccc(F)cc1)CC(c1ccc(Cl)cc1)N2 (centres undefined)	Bead autofluor 21330
COc1ccc([C@H]2CC(=O)C[C@@H](CCn3nnc4ccccc43)O2)cc1	none (no result: 3CLpro inhibitor)
COC(=O)c1cc2c(c3c4cc(OC)ccc4n(S(=O)(=O)c4ccc(OC)cc4)c13)C(=O)N(C)C2	none (no result: 3CLpro inhibitor, BoNT-F LC inh, BoNT A protease, Anthrax LF prot, Bead autofluor)
O=C(Nc1cccc(-c2nc3ncccc3o2)c1)c1cc2ccccc2o1	none
CCOCCCNC(=O)C1c2ccccc2C(=O)N2CCc3ccccc3C12 (centres undefined)	Bead autofluor 16166
COc1ccc(C(C)(O)c2nc(-c3ccoc3)cs2)cc1 (centres undefined)	none (no result: 3CLpro inhibitor)
O=C(N/N=C/c1ccco1)c1ccncc1	Bead autofluor 24013
CCCN1C(=O)c2cccc3c(N4CCCCC4)ccc(c23)C1=O	BoNT A protease 32
CCC(=O)N1CCc2cc(Br)c(S(=O)(=O)NCCCN(CC)Cc3ccccc3)cc21	none (no result: 3CLpro inhibitor, BoNT-F LC inh, BoNT A protease, Anthrax LF prot, Bead autofluor)
CCOc1ccc(C2CC(c3ccccc3)Nc3nc(N)nn32)cc1 (centres undefined)	BoNT A protease inconclusive, Bead autofluor 18914
Cn1c(=O)c2cc(S(=O)(=O)NC(Cc3ccccc3)C(=O)NCc3ccco3)ccc2n(C)c1=O (centres undefined)	none
